The panel holds about 79,000 compounds, 15% with a hit somewhere; the sample as a whole holds those more often. Unmarked numbers belong to inactive results. Active and inactive are the calls of the source. Rule as the data show it: active = growth inhibition above about 70%; inactive = the rest.

Results on ten compounds are retold here after PubChem BioAssay (NCI).

Assay [1] can be described thus: NCI Yeast Anticancer Drug Screen. Data for the rad50 strain (AID 155).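 Also: 0% = growth of vehicle-only cultures of the same strain.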 Conditions: S. cerevisiae rad50 strain growth inhibition, hits give high values. An outline of the steps: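 Relative growth inhibition (compound vs vehicle) was measured in yeast with a defined repair-gene alteration.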
Assay [2] is described as follows: NCI Yeast Anticancer Drug Screen. Data for the mec2-1 strain (AID 157). Conditions: S. cerevisiae mec2-1 strain, hits give high values. An outline of the steps: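 mec2-1 yeast strain, carrying an alteration in DNA damage repair or cell cycle control, was exposed to compounds; growth inhibition was measured relative to vehicle-treated controls.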
The nature of assay [3]: NCI Yeast Anticancer Drug Screen. Data for the sgs1 mgt1 strain (AID 161).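 Also: 0% = growth of cultures given vehicle only.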 The settings on record: S. cerevisiae sgs1 mgt1 strain, hits give high values. An outline of the steps:
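Percent growth inhibition was derived by comparing compound-exposed mutant yeast with vehicle-exposed cultures. The strain carries alterations in DNA damage repair.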

The nature of assay [4]: NCI Yeast Anticancer Drug Screen. Data for the cln2 rad14 strain (AID 165).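 Also: 0% = growth equal to vehicle treated cultures.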 The settings on record: S. cerevisiae cln2 rad14 strain, hits give high values. In short, it runs like this:
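Yeast carrying cln2 and rad14 alterations (cell cycle control and DNA damage repair) were exposed to compounds. Growth inhibition was measured against vehicle-treated controls.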

Assay [5] is described as follows: NCI Yeast Anticancer Drug Screen. Data for the bub3 strain (AID 167). The settings on record: S. cerevisiae bub3 mutant strain, hits give high values. In short, it runs like this: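 Screening used yeast with an engineered genetic alteration affecting cell cycle control. Compound-exposed cultures were compared with vehicle cultures, and reduced growth was taken as inhibition.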

The nature of assay [6]: NCI Yeast Anticancer Drug Screen. Data for the mlh1 rad18 strain (AID 175). Conditions: S. cerevisiae mlh1 rad18 strain growth inhibition, hits give high values. An outline of the steps:
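Growth inhibition of the yeast strain was measured after compound exposure and expressed relative to vehicle-treated controls. The strain carries defined defects in DNA damage repair.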

Setting [7] is: at 5.0 µM (retest, dose inferred, filed as 0.5).
Setting [8] is: at 50.0 µM (retest, dose inferred, filed as 5.0).

Turning to `OCC(c1ccccc1)c1ccccc1`, the growth inhibition is 24% in assay [1] (setting [7]); 42% in assay [1] (setting [8]); 77.8% (active) in assay [1] (at 50.0 µM); 2% in assay [2] (setting [7]); 6% in assay [2] (setting [8]); 54.5% in assay [2] (at 50.0 µM). Also, the growth inhibition was 41% in assay [3] (setting [7]); 34% in assay [3] (setting [8]); 76.5% (active) in assay [3] (at 50.0 µM); 2% in assay [4] (setting [7]); 9% in assay [4] (setting [8]); -14.2% in assay [4] (at 50.0 µM). For the same compound, the growth inhibition was 39% in assay [5] (setting [7]); 43% in assay [5] (setting [8]); 18% in assay [5] (at 50.0 µM); 11% in assay [6] (setting [7]); 22% in assay [6] (setting [8]); 80.2% (active) in assay [6] (at 50.0 µM).
Take `CCCCCCCCCSC(=S)N(C)NC(=O)c1ccccn1`: the growth inhibition in assay [1] (setting [7]) is 14%; in assay [1] (setting [8]), 70% (active); in assay [1] (at 50.0 µM), 89% (active); in assay [2] (setting [7]), 6%; in assay [2] (setting [8]), 81% (active); in assay [2] (at 50.0 µM), 94% (active). In addition, the growth inhibition in assay [3] (setting [7]) was 4%; in assay [3] (setting [8]), 82% (active); in assay [3] (at 50.0 µM) it was 93.8% (active); in assay [4] (setting [7]), -3%; in assay [4] (setting [8]), 71% (active); in assay [4] (at 50.0 µM), 92.1% (active). Besides, the growth inhibition in assay [5] (setting [7]) is -7%; in assay [5] (setting [8]) it was 78% (active); in assay [5] (at 50.0 µM), 92% (active); in assay [6] (setting [7]), 8%; in assay [6] (setting [8]) it was 85% (active); in assay [6] (at 50.0 µM), 93.7% (active).
In the case of `C1=C(C2=CCCc3ccccc32)c2ccccc2CC1`, the growth inhibition in assay [1] (setting [7]) was -1%; in assay [1] (setting [8]), 36%; in assay [1] (at 50.0 µM), 30.4%; in assay [2] (setting [7]), -5%; in assay [2] (setting [8]), 27%; in assay [2] (at 50.0 µM) it was 34.5%. The growth inhibition is -3% in assay [3] (setting [7]); 50% in assay [3] (setting [8]); 31.9% in assay [3] (at 50.0 µM); -4% in assay [4] (setting [7]); 59% in assay [4] (setting [8]); -45.8% in assay [4] (at 50.0 µM). Besides, the growth inhibition was -2% in assay [5] (setting [7]); 34% in assay [5] (setting [8]); 5.5% in assay [5] (at 50.0 µM); -1% in assay [6] (setting [7]); 43% in assay [6] (setting [8]); 74.9% (active) in assay [6] (at 50.0 µM).
Regarding `O=C(Nc1ccc(NC(=O)Nc2cc(C(=O)Nc3ccc(C4=NCCN4)cc3)ccc2C(=O)Nc2ccc(C3=NCCN3)cc2)cc1)Nc1cc(C(=O)Nc2ccc(C3=NCCN3)cc2)ccc1C(=O)Nc1ccc(C2=NCCN2)cc1`, the growth inhibition was 7% in assay [1] (setting [7]); -4% in assay [1] (setting [8]); 95.5% (active) in assay [1] (at 50.0 µM); 0% in assay [2] (setting [7]); -6% in assay [2] (setting [8]); 94.5% (active) in assay [2] (at 50.0 µM). For the same compound, the growth inhibition in assay [3] (setting [7]) was 2%; in assay [3] (setting [8]), -3%; in assay [3] (at 50.0 µM), 95.9% (active); in assay [4] (setting [7]), -1%; in assay [4] (setting [8]), 1%; in assay [4] (at 50.0 µM) it was 95% (active). Also, the growth inhibition is 2% in assay [5] (setting [7]); 16% in assay [5] (setting [8]); 97% (active) in assay [5] (at 50.0 µM); 7% in assay [6] (setting [7]); -2% in assay [6] (setting [8]); 96.5% (active) in assay [6] (at 50.0 µM).
For the compound `CCc1ccccc1NC1=C(Cl)C(=O)c2ccccc2C1=O`, the growth inhibition was 99% (active) in assay [1] (setting [7]); 98% (active) in assay [1] (setting [8]); -1.85% in assay [1] (at 50.0 µM); 100% (active) in assay [2] (setting [7]); 99% (active) in assay [2] (setting [8]); 10.8% in assay [2] (at 50.0 µM). Further, the growth inhibition in assay [3] (setting [7]) was 100% (active); in assay [3] (setting [8]), 99% (active); in assay [3] (at 50.0 µM), 1.85%; in assay [4] (setting [7]), 77% (active); in assay [4] (setting [8]) it was 99% (active); in assay [4] (at 50.0 µM), -20.3%. The growth inhibition is 99% (active) in assay [5] (setting [7]); 99% (active) in assay [5] (setting [8]); -0.2% in assay [5] (at 50.0 µM); 99% (active) in assay [6] (setting [7]); 98% (active) in assay [6] (setting [8]); 10% in assay [6] (at 50.0 µM).
As to `Clc1ccc(CSc2ncnc3c2ncn3C2CCCCO2)cc1` (stereo not given), the growth inhibition is -5% in assay [1] (setting [7]); 97% (active) in assay [1] (setting [8]); 97.5% (active) in assay [1] (at 50.0 µM); -7% in assay [2] (setting [7]); 96% (active) in assay [2] (setting [8]); 97.5% (active) in assay [2] (at 50.0 µM). The growth inhibition in assay [3] (setting [7]) was 15%; in assay [3] (setting [8]), 92% (active); in assay [3] (at 50.0 µM), 97.5% (active); in assay [4] (setting [7]), -20%; in assay [4] (setting [8]) it was 88% (active); in assay [4] (at 50.0 µM) it was 94.3% (active). Moreover, the growth inhibition in assay [5] (setting [7]) was -15%; in assay [5] (setting [8]), 78% (active); in assay [5] (at 50.0 µM), 95.8% (active); in assay [6] (setting [7]), 3%; in assay [6] (setting [8]) it was 96% (active); in assay [6] (at 50.0 µM), 97% (active).
Regarding `O=C1c2c(Br)sc(Br)c2[C@@H](NC(=O)C(F)(F)F)C1Br` (stereo not given in full), the growth inhibition was 8% in assay [1] (setting [7]); 99% (active) in assay [1] (setting [8]); 89.3% (active) in assay [1] (at 50.0 µM); 3% in assay [2] (setting [7]); 97% (active) in assay [2] (setting [8]); 81.2% (active) in assay [2] (at 50.0 µM). In addition, the growth inhibition was 19% in assay [3] (setting [7]); 99% (active) in assay [3] (setting [8]); 97% (active) in assay [3] (at 50.0 µM); -1% in assay [4] (setting [7]); 93% (active) in assay [4] (setting [8]); 28.1% in assay [4] (at 50.0 µM). The growth inhibition in assay [5] (setting [7]) is -3%; in assay [5] (setting [8]), 94% (active); in assay [5] (at 50.0 µM) it was 80% (active); in assay [6] (setting [7]) it was 17%; in assay [6] (setting [8]) it was 99% (active); in assay [6] (at 50.0 µM), 91.8% (active).
`CCCCN(CCCC)CC(O)c1cc(-c2ccc(Cl)cc2)nc2c(-c3ccccc3)cccc12` (stereo not given): the growth inhibition in assay [1] (setting [7]) is -1%; in assay [1] (setting [8]), 30%; in assay [1] (at 50.0 µM), 52.8%; in assay [2] (setting [7]) it was -5%; in assay [2] (setting [8]), 13%; in assay [2] (at 50.0 µM) it was 36.3%. Besides, the growth inhibition is 0% in assay [3] (setting [7]); 54% in assay [3] (setting [8]); 80.8% (active) in assay [3] (at 50.0 µM); -7% in assay [4] (setting [7]); 22% in assay [4] (setting [8]); 13.8% in assay [4] (at 50.0 µM). The growth inhibition is -4% in assay [5] (setting [7]); 24% in assay [5] (setting [8]); 8.15% in assay [5] (at 50.0 µM); 0% in assay [6] (setting [7]); 39% in assay [6] (setting [8]); 66.7% in assay [6] (at 50.0 µM).
As to `CN1CCN(CCCCN2c3ccccc3Sc3ccc(C(=O)c4ccccc4)cc32)CC1`, the growth inhibition in assay [1] (setting [7]) is 25%; in assay [1] (setting [8]), 27%; in assay [1] (at 50.0 µM) it was 75.6% (active); in assay [2] (setting [7]) it was 26%; in assay [2] (setting [8]), 34%; in assay [2] (at 50.0 µM) it was 22.8%. For the same compound, the growth inhibition in assay [3] (setting [7]) was 27%; in assay [3] (setting [8]) it was 2%; in assay [3] (at 50.0 µM), 87.2% (active); in assay [4] (setting [7]) it was 30%; in assay [4] (setting [8]), 18%; in assay [4] (at 50.0 µM) it was -9.8%. Also, the growth inhibition in assay [5] (setting [7]) was 36%; in assay [5] (setting [8]), 25%; in assay [5] (at 50.0 µM) it was 22%; in assay [6] (setting [7]) it was 32%; in assay [6] (setting [8]), 37%; in assay [6] (at 50.0 µM), 60.2%.
As for `COc1cc(NS(=O)(=O)c2ccc(NC(C)c3ccc4cccnc4c3O)cc2)nc(OC)n1` (stereo not given), the growth inhibition was 3% in assay [1] (setting [7]); 81% (active) in assay [1] (setting [8]); 95.1% (active) in assay [1] (at 50.0 µM); 2% in assay [2] (setting [7]); 40% in assay [2] (setting [8]); 97.2% (active) in assay [2] (at 50.0 µM). The growth inhibition in assay [3] (setting [7]) was 1%; in assay [3] (setting [8]) it was 87% (active); in assay [3] (at 50.0 µM), 69.4%; in assay [4] (setting [7]), -3%; in assay [4] (setting [8]), 78% (active); in assay [4] (at 50.0 µM), 66%. The growth inhibition in assay [5] (setting [7]) was -2%; in assay [5] (setting [8]), 88% (active); in assay [5] (at 50.0 µM) it was 96.8% (active); in assay [6] (setting [7]), 5%; in assay [6] (setting [8]), 82% (active); in assay [6] (at 50.0 µM) it was 97.3% (active).
